A selection: hits, their analogues and other compounds. The true share with any hit is near 1.5%.
BH1578 lux ind: induces V. cholerae light production without autoinducers; 350,000 tested, 0.16% active; V. cholerae BH1578 lux reporter, luminescence, 6 h; activation, % at 18.7 µM; AID 588436; in the data active means activation mostly above about 9.7%, no sharp cut-off
SSB-PriA inh: inhibitors of Klebsiella pneumoniae PriA binding to SSB C-terminal tail | AlphaScreen SSBct-PriA binding, biotinylated peptide | 430,000 tested, 0.6% active | inhibition, % at 33 µM | AID 1272365; in the data active means inhibition mostly above about 37%, no sharp cut-off; inactive means mostly below about 20%;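 further: plate controls were negative control peptide for no effect and reference peptide for full effect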
DUSP3 inh: blocks human VHR1 dual specificity phosphatase. recombinant VHR phosphatase, pNPP absorbance. inhibition, % at 13.3 µM. 290,000 tested, 0.52% active. AID 1654; in the data active means inhibition above about 50%
CCHFV vOTU inh: blocks the CCHF virus ovarian tumor domain protease; AID 651958; 370,000 tested, 0.55% active; inhibition, % at 11.5 µM; CCHFV vOTU protease, Pep-AMC fluorescence; in the data active means inhibition above about 30%; further: 0% = vehicle wells with enzyme and 100% = no enzyme wells
PrPC surface inh: inhibitors of human cell surface prion protein PrPC; 370,000 tested, 0.43% active; inhibition, % at 13.8 µM; P04156; TR-FRET read-out; in the data active means inhibition above about 24%; further: 0% = median of the test wells and 100% = reference compound wells
TcdB GH inh: blocks C. difficile toxin B glycohydrolase activity | P18177 | TcdB glycohydrolase enzymatic assay, plate reader | inhibition, % at 9.99 µM | 350,000 tested, 0.24% active | AID 652162; in the data active means inhibition above about 10%
* = called active by the depositor; i = inactive; nt = no result given; ! = a repeat was not active.

SMILES	BH1578 lux ind	SSB-PriA inh	DUSP3 inh	CCHFV vOTU inh	PrPC surface inh	TcdB GH inh
Cc1cc(N=Nc2ccc(Cl)cc2)cc(CN2CCOCC2)c1O	i	49.1*	18.6	1.9	-6.2	-0.1
O=C(NCCCn1ccnc1)C(=O)NCC1OCCN1S(=O)(=O)c1ccc([N+](=O)[O-])cc1 (stereo not drawn)	nt	80.0*	nt	nt	nt	nt
O=C(Cn1cnc2c(-c3ccc(Cl)cc3)csc2c1=O)Nc1ccccc1C(F)(F)F	nt	-18.0	nt	nt	nt	nt
CCOCC(=O)N1CC[C@H](c2ccccn2)C1	nt	-1.0	nt	nt	nt	nt
Fc1ccc(-c2csc(=S)[nH]2)cc1	-0.2	-5.1	-2.7	4.0	-6.4	19.4*
O=C(CSc1c[nH]c2ccccc12)Nc1cccc(F)c1	nt	2.0	nt	nt	nt	nt
COc1cccc2sc(OC3CN(C(=O)c4ccccc4F)C3)nc12	nt	21.0	nt	nt	nt	nt
CCOCCn1ccc2c(OCC(=O)NCc3ccco3)cccc2c1=O	nt	-21.0	nt	nt	nt	nt
Cc1cc(/C=C(\C#N)C(=O)N2CCCCC2)cc(C)c1O	-4.8	6.4	57.6*	5.8	0.9	12.1*
O=C(NC1CCCCC1)C(c1ccnc2ccccc12)N1CCc2ccccc2C1 (stereo not drawn)	nt	nt	nt	76.3*	-6.0	0.1
On1ccccc1=S	-0.6	-13.6	nt	15.0	41.8*	-11.7
CC(C)(Oc1ccc(Cl)cc1)C(=O)NCc1cnn2ccccc12	nt	-7.0	nt	nt	nt	nt
CCOc1ccc2nc(N3CCN(C(=O)CS(=O)(=O)c4ccc(OC)cc4)CC3)sc2c1	nt	-12.0	nt	nt	nt	nt
Fc1ccccc1-c1nc(-c2ccccc2)no1	i	-72.9	17.6	4.7	4.4	nt
CSC1CC2CCC(C1)N2C(=O)COc1ccccc1F (stereo not drawn)	nt	-15.0	nt	nt	nt	nt
Cc1cc(OC(=O)/C=C/c2ccccc2)c([N+](=O)[O-])c(=O)[nH]1	nt	-2.0	nt	nt	nt	nt
Cc1cc(C)n(CCNS(=O)(=O)c2c(C)n[nH]c2C)n1	nt	-14.0	nt	nt	nt	nt
CN(C)CCCN(C(=O)C1COc2ccccc2O1)c1nc2ccc(F)cc2s1 (stereo not drawn)	-0.5	-11.2	10.8	-5.2	2.3	0.3
COc1ccc(N(C(C)C(=O)N2CCC(Cc3ccccc3)CC2)S(C)(=O)=O)cc1 (stereo not drawn)	-0.3	54.9*	26.9	8.8	14.0	-0.3
Cc1c(C(=O)NN=Cc2ccc(-c3ccccc3[N+](=O)[O-])o2)sc(N)c1C#N	nt	35.0	nt	nt	nt	nt
ONC(=Nc1ccccc1)C(=Nc1ccccc1)NO	2.4	3.6	57.4*	-6.2	10.7	nt
Cc1cn([C@H]2C[C@H](N=[N+]=[N-])[C@@H](CO)O2)c(=O)[nH]c1=O	35.4*	0.6	16.3	0.8	2.0	0.5
O=C(Nc1nc(-c2ccccn2)cs1)c1ccc(-n2cnnn2)cc1	nt	48.3	nt	nt	nt	nt
Cc1ccc(C)c(S(=O)(=O)Nc2ccc(O)cc2)c1	i	-5.3	29.0	4.1	-1.3	nt
O=C(CCc1ccccc1)N(Cc1cccs1)C1CCOCC1	nt	-8.0	nt	nt	nt	nt
SMILES	BH1578 lux ind	SSB-PriA inh	DUSP3 inh	CCHFV vOTU inh	PrPC surface inh	TcdB GH inh
C=CCSc1ncc(-c2ccc(OC)cc2)n1-c1cccc(Cl)c1	nt	32.0*	nt	nt	nt	nt
COc1cc(CNc2ncnc3c2ncn3[C@H]2CN(Cc3cccc(C(F)(F)F)c3)C[C@@H](COC(C)=O)O2)cc(OC)c1OC	i	nt	nt	4.6	-3.4	-0.5
CC(C)CC1NC(=O)N(CC(=O)Nc2ccc3c(c2)CCC3)C1=O (stereo not drawn)	-0.4	-17.4	26.2	-11.7	6.5	0.7
O=C(Nc1nc2c(s1)CN(C(=O)CN1C(=O)CCC1=O)CC2)c1ccccn1	nt	-2.0	nt	nt	nt	nt
CCCCCCCCCCNS(=O)(=O)c1ccc2c(c1)C(=O)c1ccccc1C2=O	nt	-11.0	nt	nt	nt	nt
CCN1CCCc2cc(CN(CCN3CCOCC3)C(=S)Nc3cccc(Cl)c3)ccc21	0.5	52.1*	22.3	-7.7	0.4	-1.8
O=C(NCC1CCN(C(=O)c2ccoc2)CC1)c1ccc2ncsc2c1	nt	-2.0	nt	nt	nt	nt
COc1cc(Nc2ccc(S(=O)(=O)N3CCN(C)CC3)cc2[N+](=O)[O-])cc(OC)c1	i	32.1	nt	24.7	-36.9	0.1
CCCCn1c(N)c(N(CC)C(=O)c2cccs2)c(=O)[nH]c1=O	i	3.3	nt	-6.3	1.1	10.8*
CC1CC1C(=O)Nc1nc(-c2ccccn2)cs1 (stereo not drawn)	-3.6	60.3*	24.3	6.8	-1.4	nt
CCCCCC(=O)N/N=C/c1ccc([N+](=O)[O-])o1	-0.6	nt	7.6	15.9	-43.3	1.3
CCOc1ccc(N)c([N+](=O)[O-])c1	nt	39.0*	nt	nt	nt	nt
O=C(NCc1ccccc1OC(F)(F)F)c1csc(Nc2ccccn2)n1	nt	-16.0	nt	nt	nt	nt
COc1cccc(NC(=O)Cc2cccs2)c1	i	-13.1	17.9	4.3	3.0	nt
COc1cc(OC)c(NC(=O)c2cc(-c3cc[nH]c3)n[nH]2)cc1Cl	nt	29.0*	nt	nt	nt	nt
N#Cc1nc(-c2cccs2)oc1NCc1ccccc1Cl	-1.0	45.1*	-14.9	-106.1	5.5	nt
COC(=O)c1ccc(NC(=O)Cn2cnc3c(-c4ccc(Cl)cc4)csc3c2=O)cc1	nt	-1.0	nt	nt	nt	nt
c1ccc(-c2nc(NCC3CCCO3)c3ccccc3n2)nc1 (stereo not drawn)	-0.7	88.9*	16.7	-1.1	-6.8	nt
O=C(Nc1ccc(N2CCCCC2=O)cc1)c1ccccc1S(=O)(=O)C(F)F	nt	2.0	nt	nt	nt	nt
O=C(COc1ccc(Br)cc1Br)NC(=S)Nc1cccc(CO)c1	i	0.1	9.4	1.4	5.1	nt
O=C1C(Nc2ccc(O)cc2)=CC(=NS(=O)(=O)c2cccs2)c2ccccc21	nt	75.8*	nt	nt	nt	nt
c1ccc(Oc2nc(-c3ccccn3)nnc2-c2ccccc2)cc1	nt	102.6*	nt	nt	nt	nt
CCC(C)Nc1nc2c(c(=O)n(C)c(=O)n2C)n1Cc1ccc(Cl)cc1 (stereo not drawn)	-0.2	104.2*	22.0	6.5	15.3	1.0
CN1CC(=O)N/C1=N\C(=O)Nc1ccc(O)cc1	i	nt	nt	14.0	-0.4	13.0*
CC(OC(=O)c1nn(C(C)C)c(=O)c2ccccc12)C(=O)Nc1ncc(Cl)cc1Cl (stereo not drawn)	-0.2	1.1	59.9*	-0.5	7.8	1.0
SMILES	BH1578 lux ind	SSB-PriA inh	DUSP3 inh	CCHFV vOTU inh	PrPC surface inh	TcdB GH inh
O=[N+]([O-])c1cc(CN2CCN(Cc3ccccc3)CC2)ccc1Sc1ccc(Cl)cc1	nt	57.9*	nt	nt	nt	nt
CN(C)c1ccc(CCNS(=O)(=O)c2ccc3c(c2)OCCO3)cc1	nt	3.0	nt	nt	nt	nt
O=C1COc2ccccc2N1Cc1ccccc1Cl	16.7*	-29.1	36.8	-5.9	4.3	nt
O=C(COc1ccccc1F)NCCn1ncc2c(=O)n(Cc3ccccc3F)cnc21	nt	11.0	nt	nt	nt	nt
CCOC(=O)c1csc(NC(=O)c2ccc(=O)n(Cc3ccc(F)cc3)n2)n1	nt	-1.0	nt	nt	nt	nt
CS(=O)(=O)CCC(C(=O)Nc1ccc2c(c1)OCO2)N1Cc2ccccc2C1=O (stereo not drawn)	-3.9	9.7	56.8*	9.0	1.6	1.7
O=C(COc1ccc(Cl)cc1Cl)NCCc1csc(-c2cccc(F)c2)n1	nt	-5.0	nt	nt	nt	nt
Cc1ccc(C)c2[nH]c(=O)c(CCNC(=S)Nc3cccc(C(F)(F)F)c3)cc12	nt	5.0	nt	nt	nt	nt

Screening data as filed in PubChem.
